Experiment [1] is described as follows: qHTS assay to identify small molecule antagonists of the estrogen related receptor (ERR) signaling pathway from Tox21 library - cell viability counter screen (AID 1224834). Further: nearly all actives have a fitted effect of over 30% in size. The essentials: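 Multiplexed viability counter screen in ERR cells: 17.5 h compound exposure at 37 C, CellTiter-Fluor added, 30 min at 37 C/5% CO2, fluorescence read.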
A short description of experiment [2]: qHTS assay to identify small molecule agonists of the constitutive androstane receptor (CAR) signaling pathway - cell viability counter screen (AID 1224836). Further: nearly all actives have a fitted effect of over 45% in size. The procedure, abridged:
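HepG2-CYP2B6-hCAR, 2500 cells/well, 4 h pre-incubation; cpd 15 conc + PK11195 0.75 uM final; 23 h, 37 C/5% CO2; CellTiter-Fluor, fluorescence.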
For orientation: In qHTS, concentration-response curves come from the screen itself.

Experiment [3] has as its target Nuclear receptor subfamily 1 group I member 3 (Homo sapiens) (UniProt Q14994). In words: qHTS assay to identify small molecule agonists of the constitutive androstane receptor (CAR) signaling pathway (AID 1224839).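 Further: HepG2 cells stably carrying human CAR and a CYP2B6 luciferase reporter; nearly all actives have a fitted effect of over 15% in size.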 The essentials:
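HepG2-CYP2B6-hCAR cells, 2500/well, 4 h pre-incubation; compounds 15 conc.; PK11195 0.75 uM final; 24 h, 37 C/5% CO2; ONE-Glo luciferase read.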

The nature of experiment [4]: qHTS assay to identify small molecule antagonists of the estrogen related receptor signaling pathway with the pleiotropic PPARgamma coactivator (PGC) from Tox21 10K library - cell viability counter screen (AID 1224840; active means well fitted cell-killing curve with a large enough effect in the repeat runs, not every such curve was filed as active; further: nearly all actives have a fitted effect of over 40% in size). The essentials:
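Fluorescence read-out of CellTiter-Fluor viability reagent, added after cells had been exposed to compound in DMSO for 17.5 h at 37 C; 30 min development at 37 C/5% CO2. Cells: PGC/ERR line, 2,000/well.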

Experiment [5] in a line: qHTS assay to identify small molecule agonists of the hypoxia (HIF-1) signaling pathway - cell viability counter screen (AID 1224844; calls by dose curve; further: nearly all actives have a fitted effect of over 50% in size; further: potency means the concentration at half of the fitted maximal effect). The procedure, abridged: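 CellTiter-Glo luminescence read-out, 30 min RT, taken in the same wells as the beta-lactamase HRE reporter assay; HRE-bla ME-180 cells, 0.5% dialyzed FBS, 17 hr compound treatment at 37C, 5% CO2.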
The nature of experiment [6]: qHTS assay to identify small molecule agonists of H2AX (AID 1224845; active means well fitted activation curve with a large enough effect in the signal ratio in the repeat runs, not every such curve was filed as active; the % refers to the signal ratio). The procedure, abridged: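 Wild-type CHO-K1 cells plated overnight, then exposed 3 hr at 37C to compounds at 15 concentrations (0.76% DMSO). Lysed, then HTRF anti-pH2AX(S139)-cryptate/anti-H2AX-d2 detection after 24 hr at room temperature; emissions 665 and 620 nm.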
A short description of experiment [7]: qHTS assay to identify small molecule agonists of the hypoxia (HIF-1) signaling pathway (AID 1224846; active means well fitted activation curve with a large enough effect in the signal ratio in the repeat runs, not every such curve was filed as active; the % refers to the signal ratio). The procedure, abridged:
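Beta-lactamase FRET read-out (CCF4-AM substrate) from ME-180 cells carrying an HRE-driven bla reporter, after 17 hrs compound exposure at 37C/5% CO2. Cells were seeded at 2,000 per well in 0.5% dialyzed FBS medium and preincubated 5 hrs.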

Experiment [8] in a line: qHTS assay to identify small molecule agonists of H2AX - cell viability counter screen (AID 1224847; calls by dose curve; further: top concentration of the series differs between compounds; nearly all actives have a fitted effect of over 30% in size). The procedure, abridged: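 Cells plated first: CHO-K1, 1000 per well in 10% FBS medium, incubated overnight at 37C. Then 15-point compound titration added (final DMSO 0.76%) for 3 hr. Finally CellTiter-Glo added and luminescence read.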
Experiment [9] can be described thus: qHTS RealTime-Glo MT Cell Viability Assay in HEK293 cells - 32 hour (AID 1224868). Further: nearly all actives have a fitted effect of over 50% in size. Further: potency means the concentration at half of the fitted maximal effect. The essentials:
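Nonlytic real-time viability readout: viable cells convert prosubstrate to NanoLuc substrate, giving luminescence proportional to live cell number. HEK293, 600 cells/well, compound added after 5 h, continuous culture at 37 C.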

A short description of experiment [10]: A CellTox Green Cytotoxicity Assay to monitor cytotoxicity in HEK293 cells - 0 hour (AID 1224869). Further: nearly all actives have a fitted effect of over 50% in size. Further: potency means the concentration at half of the fitted maximal effect. The essentials:
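Read-out: fluorescence of a cell-impermeant cyanine dye staining DNA of dead cells, proportional to cytotoxicity. HEK293, 600 cells/well with reagent, compound (23 nL DMSO) added after 5 h; reads at 0, 8, 16, 24, 32, 40 h.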

Experiment [11] can be described thus: qHTS RealTime-Glo MT Cell Viability Assay in HepG2 cells - 40 hour (AID 1224870). Further: nearly all actives have a fitted effect of over 50% in size. The essentials: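 HepG2 cells mixed with RealTime-Glo MT reagents (NanoLuc plus cell-permeant prosubstrate) were seeded at 600 cells/well, incubated 5 h at 37 C/5% CO2, then pinned with compounds in DMSO; nonlytic luminescence tracked viability during 40 h treatment.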
A short description of experiment [12]: qHTS assay to identify small molecule agonists of the estrogen related receptor signaling pathway with the pleiotropic PPARgamma coactivator (PGC) from Tox21 10K library (AID 1224842). Further: nearly all actives have a fitted effect of over 15% in size. The procedure, abridged:
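PGC/ERR reporter cells (NTP line) were seeded 2,000 per well, rested 6 h at 37 C/5% CO2, then pin-dosed with compounds in DMSO for 18 h at 37 C; luciferase read by One-Glo luminescence after 30 min at room temperature.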

The target of experiment [13] is Thyrotropin receptor (Homo sapiens) (UniProt P16473). The experiment can be described thus: qHTS assay to identify small molecule agonists of the thyroid stimulating hormone receptor (TSHR) signaling pathway (AID 1224843; calls by dose curve; further: nearly all actives have a fitted effect of over 45% in size). The procedure, abridged:
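Using 15 concentrations per compound in triplicate, cAMP production was monitored in TSHR-HEK293 cells after 30 min compound incubation at RT; HTRF reagents followed, with fluorescence intensity recorded after 1 h.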

The nature of experiment [14]: qHTS assay to identify small molecule antagonists of the estrogen related receptor (ERR) signaling pathway from Tox21 library (AID 1224848). Further: nearly all actives have a fitted effect of over 50% in size. Further: potency means the concentration at half of the fitted maximal effect. The essentials: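 Tox21 10K compounds in DMSO tested for ERR pathway antagonism in NTP's ERR cell line; 18 h, 37 C exposure; ONE-Glo luminescence.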
The nature of experiment [15]: qHTS assay to identify small molecule agonists of the estrogen related receptor (ERR) signaling pathway from Tox21 library (AID 1224849; calls by dose curve; further: nearly all actives have a fitted effect of over 15% in size). The note with it: ERR reporter cell line, ONE-Glo luciferase, 18 h; at 92.4 µM (top of the series) unless noted. The essentials:
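Luminescence readout (ONE-Glo, 30 min RT) after 18 h compound exposure at 37 C of NTP-supplied ERR reporter cells; cells were plated 6 h before compound addition by pin tool.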

Experiment [16] in a line: qHTS RealTime-Glo MT Cell Viability Assay in HepG2 cells - 24 hour (AID 1224867). Further: nearly all actives have a fitted effect of over 50% in size. The essentials: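 Luminescence read-out: viable HepG2 cells reduce a prosubstrate to a NanoLuc substrate, giving a signal proportional to live cell number. Reads taken at 0, 8, 16, 24, 32 and 40 h of compound exposure at 37 C.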
Experiment [17] can be described thus: qHTS assay to identify small molecule antagonists of the constitutive androstane receptor (CAR) signaling pathway - cell viability counter screen (AID 1224837). Further: nearly all actives have a fitted effect of over 45% in size. The procedure, abridged: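 Read-out: CellTiter-Fluor fluorescence after 23 hr at 37 C/5% CO2. Cells: HepG2 double-stable for hCAR and CYP2B6-2.2kb. Compounds tested at 15 concentrations in the presence of CITCO, final concentration 50 nM.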

Experiment [18] can be described thus: qHTS assay to identify small molecule antagonists of the estrogen related receptor signaling pathway with the pleiotropic PPARgamma coactivator (PGC) from Tox21 10K library (AID 1224841; call rule not given here). The essentials: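 Luminescence read-out (One-Glo luciferase reagent, 30 min at room temperature) from PGC/ERR cells exposed to DMSO-dissolved test compounds for 18 h at 37 C; cells, 2,000 per well, had been preincubated 6 h before compound transfer.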

Experiment [19] addresses Luciferin 4-monooxygenase (Photinus pyralis) (UniProt P08659). In words: qHTS assay to identify small molecule inhibitors of firefly luciferase (AID 1224835). Further: nearly all actives have a fitted effect of over 25% in size. The procedure, abridged: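 Quantitative HTS format; KM concentrations of both substrates. Purified P. pyralis FLuc activity quantified from luminescence images.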
Experiment [20] addresses Nuclear receptor subfamily 1 group I member 3 (Homo sapiens) (UniProt Q14994). The experiment can be described thus: qHTS assay to identify small molecule antagonists of the constitutive androstane receptor (CAR) signaling pathway (AID 1224838).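 Further: HepG2 cells stably expressing hCAR with CYP2B6 luciferase reporter stimulated by CITCO; nearly all actives have a fitted effect of over 40% in size.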 The essentials: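 Read-out: ONE-Glo luciferase luminescence after 30 min at room temperature. HepG2-CYP2B6-hCAR double-stable cells, compounds in 15-point titration plus 50 nM CITCO final, 24 h at 37 C/5% CO2.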

Values without a mark were called inactive. Records with an inconclusive call do not appear. The source made the active and inactive calls. Unless noted, the call rests on the fitted dose curve; in most records, active means well fitted curve in the direction sought with a large enough effect in the repeat runs; inconclusive means weak or mixed curves; inactive means no such curve, though single readings can be large; an effect the other way counts as inactive or inconclusive.
On the % scale 0 is the no-effect control and ±100 the full control effect.

Sequence of Luciferin 4-monooxygenase (Photinus pyralis) (P08659 whole entry, looked up): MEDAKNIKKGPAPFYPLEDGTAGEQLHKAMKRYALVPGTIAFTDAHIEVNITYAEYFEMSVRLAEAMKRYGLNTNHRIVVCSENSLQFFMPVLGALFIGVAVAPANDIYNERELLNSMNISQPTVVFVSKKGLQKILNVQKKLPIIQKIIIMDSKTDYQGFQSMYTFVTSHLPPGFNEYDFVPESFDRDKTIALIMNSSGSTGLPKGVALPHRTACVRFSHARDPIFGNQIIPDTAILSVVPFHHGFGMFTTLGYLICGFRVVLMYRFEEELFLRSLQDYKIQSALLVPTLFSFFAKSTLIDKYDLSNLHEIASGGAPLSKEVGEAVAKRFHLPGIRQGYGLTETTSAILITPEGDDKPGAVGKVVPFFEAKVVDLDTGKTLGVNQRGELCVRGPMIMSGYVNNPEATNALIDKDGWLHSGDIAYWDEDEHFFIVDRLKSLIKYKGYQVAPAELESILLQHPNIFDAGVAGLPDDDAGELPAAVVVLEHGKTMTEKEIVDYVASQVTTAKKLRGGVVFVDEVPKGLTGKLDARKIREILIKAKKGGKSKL
Sequence of Nuclear receptor subfamily 1 group I member 3 (Homo sapiens) (Q14994 whole entry, looked up): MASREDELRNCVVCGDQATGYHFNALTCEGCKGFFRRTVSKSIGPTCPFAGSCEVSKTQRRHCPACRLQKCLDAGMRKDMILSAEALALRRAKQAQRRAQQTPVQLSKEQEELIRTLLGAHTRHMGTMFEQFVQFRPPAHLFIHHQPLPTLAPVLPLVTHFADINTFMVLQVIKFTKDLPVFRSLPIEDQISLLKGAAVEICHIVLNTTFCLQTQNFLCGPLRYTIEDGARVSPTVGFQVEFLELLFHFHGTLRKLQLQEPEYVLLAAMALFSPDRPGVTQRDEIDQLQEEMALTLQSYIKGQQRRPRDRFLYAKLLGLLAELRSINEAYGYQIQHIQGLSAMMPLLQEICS
Sequence of Thyrotropin receptor (Homo sapiens) (P16473 whole entry, looked up): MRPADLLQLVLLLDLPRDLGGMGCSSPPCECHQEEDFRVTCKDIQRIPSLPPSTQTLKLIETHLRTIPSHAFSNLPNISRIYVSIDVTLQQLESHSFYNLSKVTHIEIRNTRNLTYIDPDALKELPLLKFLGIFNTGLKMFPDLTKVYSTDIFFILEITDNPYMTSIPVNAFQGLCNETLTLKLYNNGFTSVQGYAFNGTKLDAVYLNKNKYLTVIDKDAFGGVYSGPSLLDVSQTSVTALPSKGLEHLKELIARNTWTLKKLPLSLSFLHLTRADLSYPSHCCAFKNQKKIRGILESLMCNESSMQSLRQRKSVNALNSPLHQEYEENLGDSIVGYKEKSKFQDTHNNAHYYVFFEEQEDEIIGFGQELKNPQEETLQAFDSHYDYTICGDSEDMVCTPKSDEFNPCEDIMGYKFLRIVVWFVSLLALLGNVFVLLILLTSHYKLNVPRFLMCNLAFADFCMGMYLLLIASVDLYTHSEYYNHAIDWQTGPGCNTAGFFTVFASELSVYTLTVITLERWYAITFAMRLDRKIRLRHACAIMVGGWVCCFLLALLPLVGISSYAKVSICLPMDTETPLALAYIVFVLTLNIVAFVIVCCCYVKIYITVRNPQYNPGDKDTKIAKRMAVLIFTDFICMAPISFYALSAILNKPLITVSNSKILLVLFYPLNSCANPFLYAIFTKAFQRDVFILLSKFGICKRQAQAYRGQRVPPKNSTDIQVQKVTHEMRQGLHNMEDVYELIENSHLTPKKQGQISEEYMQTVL

In the case of `[O-][n+]1ccc(Cl)cc1`, the Potency entry in [1], in experiment [2], in experiment [3], in experiment [4], in experiment [5] and in experiment [6] was “inactive” in each case. In addition, the Potency result in experiment [8], in experiment [9], in [10] and in [11] was “inactive” in each case. Moreover, the molecule was classed as inactive in experiment [7].

As to `NC(=O)c1ccccc1C(N)=O`, the Potency result in experiment [1], in experiment [2], in experiment [3], in experiment [12], in experiment [13] and in experiment [6] was “inactive” in each case. In addition, the Potency entry in experiment [8] and in experiment [11] was “inactive” throughout. Further, the Potency in experiment [5] was 49.2 µM (active); in experiment [14] it was 48.8 µM (active); in experiment [9], 31 µM (active); in experiment [10], 49.2 µM (active). In addition, in [15], the activity change, positive = activation is -52.8%. The result in experiment [16] was inactive.

As for `CC(O)CN` (stereo unspecified), the Potency result in experiment [1], in experiment [2], in experiment [17], in [4], in experiment [18] and in [12] was “inactive” in each case. The Potency entry in experiment [13], in experiment [5], in experiment [6], in [8], in experiment [14] and in [9] was “inactive” throughout. In addition, the Potency entry in experiment [10] and in experiment [11] was “inactive” throughout. Besides, the result in [7] and in [16] was inactive. Moreover, the activity change, positive = activation in experiment [15] was 0.61%.

Regarding `CCCCCCCCCCCC(=O)OCC`, the Potency result in experiment [1], in experiment [2], in [4], in experiment [13], in experiment [5] and in experiment [6] was “inactive” each time. In addition, the Potency entry in experiment [8], in experiment [9], in experiment [10] and in experiment [11] was “inactive” in each case. Also, the call in experiment [16] was inactive.

In the case of `CCC(CC)C(=O)O`, the Potency result in experiment [19], in experiment [2], in [17], in experiment [20], in experiment [3] and in [4] was “inactive” in each case. For the same molecule, the Potency result in experiment [5], in experiment [6], in experiment [9], in experiment [10] and in experiment [11] was “inactive” throughout. Also, the outcome in [7] and in experiment [16] was inactive.

Take `Oc1ccc(CCNCCCCCCNCCc2ccccc2)cc1O`: the Potency entry in [19], in experiment [2], in [17], in [20], in [3] and in experiment [4] was “inactive” in each case. The Potency result in experiment [18], in experiment [12] and in experiment [8] was “inactive” in each case. Further, the result in [7] and in [16] was inactive. In addition, the activity change, positive = activation in [15] was -19.4% [at 42.5 µM]. Moreover, the Potency in [9] was 26.8 µM (active).

As for `C=C[Si](OCC)(OCC)OCC`, the Potency entry in experiment [1], in [2], in [4], in [13], in [5] and in experiment [6] was “inactive” throughout. The Potency entry in [9], in experiment [10] and in experiment [11] was “inactive” throughout. The result in experiment [7] and in [16] was inactive.

With `O=C1C=CCCC1`, the Potency result in [19], in [2], in [17], in experiment [20], in experiment [3] and in experiment [4] was “inactive” throughout. In addition, the Potency entry in experiment [13], in [5], in experiment [6], in experiment [9], in experiment [10] and in experiment [11] was “inactive” each time. In addition, the outcome in [7] and in [16] was inactive.

For the molecule `O=C(OC1C[C@H]2CC[C@@H](C1)[N+]21CCCC1)C(O)(c1ccccc1)c1ccccc1` (stereo partly specified), the Potency result in experiment [1], in [2], in experiment [20], in experiment [3], in experiment [4] and in [13] was “inactive” each time. Moreover, the Potency result in experiment [5], in experiment [6], in [8], in experiment [9] and in experiment [11] was “inactive” throughout. In addition, the outcome in experiment [16] was inactive.

The record behind these values is PubChem BioAssay (Tox21).
